# Hit rate of the full screen: of about 340,000 compounds, about 12,000 (3.5%) were called active. Not shown: some 18% with an inconclusive outcome. This is one part of a sample in which actives are shown more often than they occur. Calls come from the whole dose curve; as a rule, active = well fitted inhibition curve with a large enough effect; inconclusive = small, poorly fitted or top-dose-only effect, or another doubt; inactive = no such curve, though single readings can be large or run the other way.
# Assay: qHTS Assay for Inhibitors of Hepatitis C Virus (HCV)
# Conditions: Huh7.5.1 HCVcc-Cre infection, luciferase reporter, 44 h; series mostly up to 41.8 µM; activity change, negative = inhibition: at the top concentration
# Summary of the method: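 Infectious HCV cell culture screen: compound-treated cells (1,000/well, pre-plated 4 h) are infected with HCVcc-Cre at roughly 0.5 moi and grown 44 h. Infection is quantified by luciferase signal after 15 min substrate incubation at room temperature.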
# % is set by controls: 0 for no effect and ±100 for the full control effect; potency is the fitted concentration of half-maximal effect.
Structure (SMILES),"activity change, negative = inhibition",Potency
COc1cccc(CNC(C)C(=O)Nc2ccc(S(=O)(=O)N3CCCC3)cc2)c1 (centres undefined),-22% (inactive),
CCC1([N+](=O)[O-])COC(c2ccc(C)cc2)OC1 (centres undefined),3.04% (inactive),
Cc1ccc(C(CC(=O)O)Nc2nc(N3CCCCC3)nc(N3CCCCC3)n2)cc1 (centres undefined),13% (inactive),
CC(C)(C)c1nc(NCC2CCCO2)c2nnn(Cc3ccccc3)c2n1 (centres undefined),-19.2% (inactive),
COc1cccc(CNS(=O)(=O)c2ccc3c(c2)CC(C)N3C(C)=O)c1 (centres undefined),-7.76% (inactive),
Cc1csc(=O)n1CCC(=O)OCC(=O)NNC(=O)c1ccc(Br)cc1,7.44% (inactive),
CCNC(=S)N(CCc1c(C)[nH]c2ccc(C)cc12)Cc1ccco1,1.39% [at 8.37 µM] (inactive),
O=C(O)CCc1cccnc1,,0.891 µM (active)
COc1cccc(N2CCN(C(=O)C3CCCN(S(=O)(=O)c4cnc[nH]4)C3)CC2)c1 (centres undefined),4.7% (inactive),
CCC1CCCCN1C(=S)NC(=O)c1ccco1 (centres undefined),20.7% (inactive),
COc1ccc2nc3n(c(=O)c2c1)-c1ccc(Cl)cc1C(=O)NC3Cc1ccccc1 (centres undefined),-23.3% (inactive),
O=C(NN=Cc1ccc([N+](=O)[O-])cc1)C1CC1,-21.8% (inactive),
Brc1cnc2ccccc2c1N1CCCCC1,-5.44% (inactive),
CCCCNC(=O)N(O)C1N(/N=C/c2ccc(N(C)C)cc2)C(=S)SC1(C)C (centres undefined),13.8% (inactive),
Nc1nc(Nc2ccccc2)nc(NCCO)c1[N+](=O)[O-],-14.4% (inactive),
CC(=O)N1CCCc2cc(S(=O)(=O)CCC(=O)N3CCN(c4ccccc4)CC3)ccc21,-6% (inactive),
Cc1sc(NC(=O)C2=COCCO2)c(C#N)c1C,14.2% (inactive),
COc1ccc(S(=O)(=O)N2CCOC23CCN(S(=O)(=O)c2ccc([N+](=O)[O-])cc2)CC3)cc1,-26.6% (inactive),
COc1ccc(CCNC(=O)CS(=O)(=O)Cc2nc(-c3ccc(C)cc3)oc2C)cc1OC,-21.3% (inactive),
Cc1cccc(N(Cc2ccccc2)C(=O)c2cc(S(=O)(=O)N3CCOCC3)ccc2F)c1,-3.25% (inactive),
Cc1ccc(S(=O)(=O)N2CCCC(C(=O)N3CCN(C)CC3)C2)cc1 (centres undefined),8.03% (inactive),
Cn1c(=N)n(CC(O)c2cccs2)c2ccccc21 (centres undefined),-5.72% (inactive),

Structure (SMILES),"activity change, negative = inhibition",Potency
O=C(NC1CCCC1)C1CCN(C(=O)Nc2cccc(Cl)c2)CC1,-10.4% (inactive),
Nc1c(C(=O)c2cccs2)sc2nsc(SCCN3CCCCC3)c12,,10 µM (active)
CC(C)=C(NC(=O)c1ccccc1)C(=O)N/N=C(\C)c1ccccc1O,12.9% (inactive),
CN(C)CCCNC(=O)c1ccc2[nH]c3ccccc3c2c1,7.15% (inactive),
COc1ccc(-c2csc(Nc3ccc(O)cc3)n2)cc1,,12.6 µM (active)
Cc1cc(N/N=C/c2ccccc2F)c2ccccc2n1,-11.7% (inactive),
CCOc1ccc(CCNC(=O)COC(=O)c2c(OC)cccc2OC)cc1OCC,-15.3% (inactive),
c1ccc2c(NCC3CCCO3)nc(-c3ccncc3)nc2c1 (centres undefined),,10 µM (active)
COc1ccc(CCNc2ncnc3nc[nH]c23)cc1OC,,11.2 µM (active)
Cc1ccc(S(=O)(=O)c2cc3c(=O)n4cccc(C)c4nc3n(CCc3ccccc3)c2=N)cc1C,8.56% (inactive),
CC(C)OCCCNc1ncnc2c1[nH]c1ccc(F)cc12,,12.6 µM (active)
O=C(OCC(=O)N1CCN(C(=O)c2ccco2)CC1)c1ccc(Cl)c(Cl)c1,-4.4% (inactive),
COc1ccccc1CNC(=O)COC(=O)CNS(=O)(=O)c1ccc(NC(C)=O)cc1,3.91% (inactive),
O=C(NCC1CCCO1)c1cc(-c2ccccc2)nc2ccccc12 (centres undefined),-9.2% (inactive),
CN1CCN(c2ccc(NC(=O)c3ccccc3)cc2)CC1,6.63% (inactive),
C[C@H]1COC(=O)[C@H](CC(=O)OC(C)(C)C)C/C=C\C[C@@H](CC(=O)N[C@H](CO)Cc2ccccc2)C(=O)N1,19.3% (inactive),
Cc1ccc(C(=O)NNC(=O)OC(C)(C)C)c(Cl)c1,-1.05% (inactive),
COc1cccc(CNc2nc(C(F)(F)F)nc3ccccc23)c1,,5.62 µM (active)
COc1ccc(CNC2CCCCC2)cc1,3.26% (inactive),
Nc1cc2c(cc1Br)-c1ccc(F)cc1C2=O,,12.6 µM (active)
CCOc1cc(C(=S)N2CCOCC2)ccc1O,2.27% (inactive),
CCc1ccccc1NC(=O)NCCN1CCCCC1,-6.99% (inactive),

Structure (SMILES),"activity change, negative = inhibition",Potency
CN(c1ccccc1)S(=O)(=O)c1cc(C(=O)N2CCN(c3ncccn3)CC2)ccc1Cl,-24.9% (inactive),
COc1ccc(Cc2nc(-c3ccccn3)no2)cc1OC,12.1% (inactive),
Cc1cc2cc(CNC(=O)c3ccc(S(=O)(=O)N4CCOCC4)cc3)ccc2[nH]1,-2.6% (inactive),
O=C(NCCCN1CCOCC1)c1cc(-c2cccc(O)c2)on1,11.8% (inactive),
CCCCn1c(N)c(N(CC)C(=O)c2ccc(N(C)S(=O)(=O)c3ccc(C)cc3)cc2)c(=O)[nH]c1=O,6.7% (inactive),
Cc1ccc(OCC(O)CN2CCN(CC(O)COc3ccc(C)cc3Cl)CC2)c(Cl)c1 (centres undefined),,25.1 µM (active)
COc1ccc2nc(N3C(=O)C(O)=C(C(=O)c4ccco4)C3c3ccco3)sc2c1 (centres undefined),0.823% (inactive),
Cc1cc(C)cc(NC(=O)CN2C(=O)c3ccccc3C2=O)c1,-14.1% (inactive),
COc1cccc(C(=O)Nc2ccc(N3CCN(C(=O)c4ccco4)CC3)cc2)c1,-26.8% (inactive),
CC(C)c1ccc(C=NNc2ccc([N+](=O)[O-])cn2)cc1,-13.8% (inactive),
COc1ccc(S(=O)(=O)NC(C)C(=O)N2CCCCCC2)cc1 (centres undefined),4.24% (inactive),
O=C(NCCS(=O)(=O)N1CCN(c2ccc(F)cc2)CC1)c1ccc2c(c1)OCO2,-7.36% (inactive),
Cc1ccc(NC(=O)Cn2cnc3c(OCc4ccccc4)ncnc32)cc1C,4.25% (inactive),
Cc1ccc(-n2nc3cc(Cl)c(NC(=O)c4ccco4)cc3n2)cc1,-13.6% (inactive),
CC(=O)Nc1ccc(OCC(O)CN2CCN(c3ccccc3Cl)CC2)cc1 (centres undefined),3.6% (inactive),
O=C(NC1C2CC3CC(C2)CC1C3)c1ccc(N2CCNCC2)c([N+](=O)[O-])c1 (centres undefined),-6.97% (inactive),
Cc1nc2sc3c(c2c(=O)n1NC(=O)CCl)CCCC3,-8.31% (inactive),
CCc1nc(NCCO)c(C#N)c2c1CCCC2,-25% (inactive),
Cc1cc(C(=O)CSc2nc(N)cc(=O)[nH]2)c(C)n1CCc1ccc(Cl)cc1,,11.2 µM (active)
CCN(CC)c1ccc(/C=N/NC(=O)CNC(=O)c2cccnc2)cc1,5.9% (inactive),

# Reference: PubChem BioAssay AID651820 (National Center for Advancing Translational Sciences (NCATS), 2012)
